Sampled rows, rich in hits. Any-hit rate of the full collection: about 20%.
HCMV antiviral: inhibitors of human cytomegalovirus; HFF cells, HCMV-luciferase reporter, 72 h; active compounds read low; activity change, negative = inhibition, % at 57.5 µM; 410,000 compounds, 4.5% hits; in the data active = activity change below about -60%; inconclusive = no clear call, values can overlap the other calls; inactive = above about -39%
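Screen run at 2 compound doses on HFFs infected with reporter HCMV, MOI 1 PFU/cell. Luciferase activity from cell lysates at 72 h post infection gave inhibition relative to buffer-only and Salinomycin wells.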
Shiga inhibitor: blocks Shiga toxin action in Vero cells; inhibition, % at 38.7 µM; 290,000 compounds, 9.2% hits; Vero cells, Shiga toxin protein synthesis inhibition reporter; AID 2315; in the data active = inhibition mostly above about 28%, no sharp cut-off; inactive = mostly below about 43%
Pf growth 48h: inhibits P. falciparum growth in the first generation, 48 h; P. falciparum luciferase growth in erythrocytes, 48 h; Potency, µM (titrated, usually from 28.7 µM), usual class: inhibitors; 310,000 compounds, 5.9% hits
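Parasite viability was followed by luminescence of a genomically integrated firefly luciferase. Cultures held 0.1% parasitemia at 2% hematocrit (final), incubated under 5% CO2 at 37 C.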
CHX counter: counter-screen for Shiga toxin inhibitors: cycloheximide protein synthesis inhibition; cell reporter, cycloheximide protein synthesis inhibition counterscreen; max response, %; 300,000 compounds, 12% hits; AID 2314; in the data active = max response mostly above about 13%, no sharp cut-off; inactive = mostly below about 14%; note: read at 38.3 µM for the half of the compounds with a filed dose
Pf growth 96h: P. falciparum growth inhibition at 96 hour, primary screen for plastid delayed-death inhibitors; P. falciparum luciferase reporter growth, 96 h; Potency, µM (highest dose often 28.7 µM), hits mostly inhibitors; 320,000 compounds, 6.9% hits
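Two parasite generations (96 h, 37 C, 5% CO2) of compound exposure in infected erythrocytes (0.05% parasitemia, 2% hematocrit). Luciferase-reporter P. falciparum; decreased luminescence indicates inhibited growth, aimed at apicoplast-acting delayed death.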
Of the large screens only hits and unclear results are named; the others gave an inactive call. Unless noted, calls come from the whole dose curve; as a rule, active = well fitted inhibition curve with a large enough effect; inconclusive = small, poorly fitted or top-dose-only effect, or another doubt; inactive = no such curve, though single readings can be large or run the other way.

CCCCCN(C(=O)CCC(=O)OCC(=O)NCCc1ccccc1)c1c(N)n(CCCC)c(=O)[nH]c1=O	none (no result: Shiga inhibitor, Pf growth 48h, CHX counter, Pf growth 96h)
O=C(/C=C/c1ccccc1)NC(=O)c1ccccc1O	Shiga inhibitor 50.9, Pf growth 48h 1.31µM, CHX counter 28.4, Pf growth 96h 1.65µM
COc1ccc(NC(=S)NNC(=S)Nc2cccc(C(F)(F)F)c2)cc1	HCMV antiviral -76.1, Pf growth 48h inconclusive, Pf growth 96h inconclusive
O=C(CC(c1ccccc1)c1cc(Br)ccc1O)NCC1(c2ccccc2)CCCC1 (stereo not given)	HCMV antiviral -105 (no result: Shiga inhibitor, Pf growth 48h, CHX counter, Pf growth 96h)
CCOC(=O)CN1C2=NCCN2c2ccccc21	none (no result: Pf growth 96h)
O=C(Nc1nc2cc3c(cc2s1)OCCO3)C1=COCCO1	HCMV antiviral active
COc1cccc(N2CC(NC(=O)c3cc4ccccc4o3)CC2=O)c1 (stereo not given)	none (no result: Shiga inhibitor, Pf growth 48h, CHX counter, Pf growth 96h)
CC(C)(C)S(=O)(=O)c1cnc2c(-c3ccc(Cl)cc3)cnn2c1N	none
COc1cccc(-n2c(SCC(=O)Nc3cc(C)ccc3C)nc3c(oc4ccccc43)c2=O)c1	none (no result: Shiga inhibitor, Pf growth 48h, CHX counter, Pf growth 96h)
O=c1[nH]cnc2nn(-c3ccccc3)nc12	Shiga inhibitor 84 (no result: Pf growth 96h)
O=C(Nc1ccc([N+](=O)[O-])cc1)c1cccc([N+](=O)[O-])c1	none (no result: Shiga inhibitor, Pf growth 48h, CHX counter, Pf growth 96h)
O=C(CC(c1ccccc1)c1ccccc1O)N1CCCCC1 (stereo not given)	HCMV antiviral -82, Pf growth 96h inconclusive
CCCCn1c(N)c(N(CC)C(=O)CCNC(=O)NC23CC4CC(CC(C4)C2)C3)c(=O)[nH]c1=O	HCMV antiviral inconclusive
COc1ccc(NC(=O)CN2CCC(C)CC2)cc1	Shiga inhibitor 30, CHX counter 16 (no result: Pf growth 96h)
COc1ccccc1N1CCN(C2CCCN(Cc3ccc(Cl)cc3)C2)CC1 (stereo not given)	Pf growth 96h 13.1µM
O=C(Nc1ccccc1O)c1cc(S(=O)(=O)N2CCOCC2)c(Cl)cc1Cl	HCMV antiviral inconclusive, Pf growth 48h 7.38µM
Cc1ccc(Cl)cc1N1CCN(C(=O)CN(c2ccccc2)S(=O)(=O)N(C)C)CC1	Pf growth 48h inconclusive
CCc1ccc(-c2cc(C)no2)cc1S(=O)(=O)N1CCN(C(=O)c2ccco2)CC1	Pf growth 48h inconclusive, Pf growth 96h 9.3µM
CCn1c(Cc2ccccc2)nnc1SCC(=O)Nc1ccccc1N1CCOCC1	Pf growth 48h inconclusive, Pf growth 96h 3.3µM
Cc1cc(=O)[nH]c(NCc2ccc(Cl)cc2)n1	none
COC(=O)c1sc(NC(=O)COc2ccc(C)cc2)nc1C	none (no result: Pf growth 48h)
Cc1cccc(N2CCN(c3ccc4cc(S(=O)(=O)N5CCCCC5)ccc4n3)CC2C)c1 (stereo not given)	HCMV antiviral inconclusive, Pf growth 48h inconclusive, Pf growth 96h 10µM
CCOC(=O)c1[nH]c(C)c(C(=O)NCc2ccccc2Cl)c1C	none (no result: Shiga inhibitor, Pf growth 48h, CHX counter, Pf growth 96h)
COc1ccc(/C=C(\C#N)c2nc3ccccc3n2C)c(OC)c1	none (no result: Shiga inhibitor, Pf growth 48h, CHX counter, Pf growth 96h)
Nc1ccc2cccc(O)c2c1	none (no result: Shiga inhibitor, Pf growth 48h, CHX counter, Pf growth 96h)
COCc1cc(=O)[nH]c(SCCS(=O)(=O)c2ccc(C)cc2)n1	Pf growth 48h 2.3µM
Clc1cccc(Cl)c1CSc1cc2c(nn1)-c1ccccc1CC2	HCMV antiviral inconclusive
CCCCCCN(C(=O)CCCCCN1C(=O)NC(c2ccc(Cl)cc2)C(C(=O)OCc2ccccc2)=C1C)C(C(=O)NCCCC)c1ccc(OCC(=O)OC)c(C(=O)OC)c1 (stereo not given)	HCMV antiviral inconclusive, Pf growth 48h 7.4µM, Pf growth 96h inconclusive
C/C(=N\NC(=O)C(N)=O)c1cccc([N+](=O)[O-])c1	none
O=S(=O)(c1cccc(-c2nnc(SCc3nc4ccccc4s3)o2)c1)N1CCOCC1	Shiga inhibitor 128, CHX counter 97
COc1ccc(C2Nc3ccccc3C(=O)N2Cc2ccccc2)cc1COc1ccc(Cl)cc1Cl (stereo not given)	Pf growth 48h 1.65µM (no result: HCMV antiviral, Shiga inhibitor, CHX counter)
COc1ccc2nc(NC(=O)CSc3cn[nH]n3)sc2c1	Shiga inhibitor 66, CHX counter 43
O=C(NNc1cccc(Cl)n1)Nc1ccccc1F	none
COc1ccccc1N(C)S(=O)(=O)c1ccc(C(=O)OCC(=O)NCCC2=CCCCC2)cc1	HCMV antiviral -62
Cc1cccc(S(=O)(=O)Nc2cccc(-c3ccc(N4CCCCC4)nn3)c2)c1	HCMV antiviral inconclusive, Shiga inhibitor 73, CHX counter 59 (no result: Pf growth 48h, Pf growth 96h)
CCOC(=O)c1sc(N2N=C(C)C(N=Nc3cccc(C)c3)C2=O)nc1C (stereo not given)	Pf growth 48h inconclusive
CN1CCN(c2ccc(C(CC(N)=O)NC(=O)c3ccccc3)cc2[N+](=O)[O-])CC1 (stereo not given)	HCMV antiviral -62, Pf growth 96h inconclusive
CCc1ccccc1OCC(=O)Nc1cc(S(=O)(=O)N(CC)CC)ccc1N1CCOCC1	Pf growth 48h 1.3µM, Pf growth 96h 1.2µM (no result: Shiga inhibitor, CHX counter)
O=C(Cc1ccc(F)cc1)NC1CC(=O)N(c2ccc3c(c2)OCCO3)C1 (stereo not given)	none (no result: Shiga inhibitor, Pf growth 48h, CHX counter, Pf growth 96h)
CN(C)C=NC(=O)c1cc2c(n(-c3ccccc3)c1=O)CC(C)(C)CC2=O	none (no result: Shiga inhibitor, Pf growth 48h, CHX counter, Pf growth 96h)
COC(=O)c1c(NC(=O)c2ccccc2)sc(C(N)=O)c1C	none
CCOC(=O)Cc1nnc(Nc2cc(C)ccc2C)c2ccccc12	HCMV antiviral -60
CCNC(=S)/N=C(/Nc1ccc(OC)cc1)Nc1nc(C)cc(C)n1	Pf growth 48h inconclusive, Pf growth 96h inconclusive
CC1CCCN(C(=O)CSc2c3c(nc4cc(Cl)ccc24)CCCC3)C1 (stereo not given)	none (no result: Shiga inhibitor, Pf growth 48h, CHX counter, Pf growth 96h)
O=C(NC1CCCCC1)N1CC(=O)N2[C@H](CO)[C@H](c3ccc(Br)cc3)[C@@H]2C1	none (no result: Shiga inhibitor, Pf growth 48h, CHX counter, Pf growth 96h)
COc1ccccc1N1CCN(C2CCCN(Cc3ccccc3OCCO)C2)CC1 (stereo not given)	Pf growth 48h inconclusive, Pf growth 96h 1.65µM
Cc1cnc(-c2nc3ccccc3n2C(C(=O)NC(C)(C)C)c2cc3ccccc3o2)cn1 (stereo not given)	none (no result: Shiga inhibitor, Pf growth 48h, CHX counter, Pf growth 96h)
S=C(NCc1ccco1)Nc1cccc(Cl)c1	HCMV antiviral inconclusive, Shiga inhibitor 32.0
COc1ccc(CN2C(=O)C(CC(C)C)Nc3ncnc(N4CCN(c5ccccn5)CC4)c32)cc1 (stereo not given)	Pf growth 48h inconclusive, Pf growth 96h inconclusive (no result: Shiga inhibitor, CHX counter)
Cn1c(/C=C/c2cccc([N+](=O)[O-])c2)c([N+](=O)[O-])c(=O)n(C)c1=O	HCMV antiviral -102, Pf growth 48h inconclusive, Pf growth 96h inconclusive
Cc1ccccc1N1CCN(C(=O)c2cc(-c3ccccc3)nc3c2cnn3C(C)C)CC1	none (no result: Shiga inhibitor, Pf growth 48h, CHX counter, Pf growth 96h)
Fc1cccc(F)c1-n1c(CN2CCCCC2)csc1=S	HCMV antiviral -68.0, Pf growth 48h inconclusive, Pf growth 96h 11.7µM
O=C(Nc1ccc(F)cc1)Nc1ccc2c(c1)CCC2	Shiga inhibitor 68.3, CHX counter 48.7
COc1ccc(CC(=O)Nc2ccc(S(=O)(=O)N(C)C)cc2)cc1OC	HCMV antiviral inconclusive
COc1cccc(NC(=O)CN(C)CC(=O)Nc2ccc(C)cc2Cl)c1	none
